Screens from PubChem BioAssay.
GBA mod – human lysosomal glucosylceramidase modulation. purified enzyme, resorufin glucoside fluorescence (screen aimed at inhibitors), 20 min. Potency, µM. P04062. actives 1.1% (n = 48,000); in the data active means potency below about 15 µM; inconclusive means mostly about 16 µM to 33 µM;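 further: the screen sought inhibitors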
Target sequence (P04062 whole entry, looked up): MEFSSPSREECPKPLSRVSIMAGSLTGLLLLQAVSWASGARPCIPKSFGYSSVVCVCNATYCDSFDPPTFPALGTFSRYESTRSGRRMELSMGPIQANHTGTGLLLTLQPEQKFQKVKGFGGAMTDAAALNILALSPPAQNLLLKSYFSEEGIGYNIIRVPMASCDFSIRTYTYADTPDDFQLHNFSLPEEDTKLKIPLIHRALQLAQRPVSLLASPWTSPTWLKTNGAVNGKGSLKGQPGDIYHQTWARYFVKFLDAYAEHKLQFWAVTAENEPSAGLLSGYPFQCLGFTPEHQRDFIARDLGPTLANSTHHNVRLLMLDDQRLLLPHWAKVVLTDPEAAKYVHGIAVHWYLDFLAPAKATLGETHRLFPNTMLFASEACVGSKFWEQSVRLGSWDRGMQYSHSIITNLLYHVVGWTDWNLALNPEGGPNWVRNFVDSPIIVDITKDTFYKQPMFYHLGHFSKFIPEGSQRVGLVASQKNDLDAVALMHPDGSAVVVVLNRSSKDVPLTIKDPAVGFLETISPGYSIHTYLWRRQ
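Wild-type enzyme at 0.2 nM final in 50mM citric acid/KH2PO4, 10mM sodium taurocholate, 0.01% tween-20, pH 5.9, with resorufin beta-D-glucopyranoside at 30 uM final. Compounds titrated, 20 min at RT, red fluorescence read; AC50 from titration.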
PK Bst – pyruvate kinase (B. stearothermophilus) modulation; actives 1.2% (n = 51,000); AID 361; purified pyruvate kinase, luminescence ATP production; ribose 5-phosphate activator present at AC10; Potency, µM; in the data active means potency below about 11 µM; inconclusive means mostly about 12 µM to 25 µM;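 the screen sought inhibitors and activators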;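 further: scaled between full activation by ribose 5 phosphate and full inhibition by luteolin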
FLuc inh – blocks Photinus pyralis firefly luciferase activity | P08659 | purified firefly luciferase, luminescence, 8 min | Potency, µM (titrated, usually from 57.1 µM), without a hit: at the highest dose activity change, negative = inhibition, most hits filed as inhibitors | actives 2.2% (n = 72,000); active means well fitted inhibition curve with a large enough effect; inconclusive means small, poorly fitted or top-dose-only effect; further: on the % scale 0 is the no-effect control and ±100 the full control effect; nearly all actives have a fitted effect of over 40% in size
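Titration-based qHTS; buffer 50 mM imidazole pH 7.2, 50 mM KCl, 7 mM MgCl2, 10 uM ATP, 0.01% Tween 20, 0.05% BSA; luciferase/luciferin detector mix added after compound; 8 min, ambient; luminescence.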
* marks the source's active call; other numbers are inactive results; i = inactive; ? = inconclusive; . = no result shown; [ ] = remark or other dose. Only some compounds are listed: those with a hit (about 3.4% of all), similar ones and a draw of the others. Potency means the concentration at half of the fitted maximal effect.

SMILES | GBA mod | PK Bst | FLuc inh
c1csc(CNc2ccnc(-c3ccoc3)n2)c1 | . | . | -1%[2.29 µM]
O=C(Nc1ccc(N2CCN(C(=O)c3ccccc3)CC2)c(Cl)c1)c1ccco1 | . | . | 1%
Cc1cc(-c2nnc(-c3cc4ccccc4oc3=O)o2)c(C)n1-c1ccccc1 | >77 | >57 | -3%
CC(C)(C)N1C(=O)[C@H]2[C@H]3[C@H](O)[C@H](O)C/C(=N/OC[C@@H](O)COCc4ccco4)[C@H]3CC[C@@H]2C1=O | . | . | 2%[11.4 µM]
O=C(NC1CCS(=O)(=O)C1)c1ccc(-c2ccc(Br)cc2)o1 (stereo not drawn) | ? | 7.8* | -2%
O=C(Nc1ccc(Cl)cc1)c1ccc2c(c1)OCO2 | >77 | . | 4µM*
CCSCCCC(=O)O | . | . | 3%[11.4 µM]
C[C@@H]1CC[C@H]2C(=O)N3[C@@H](CC[C@@H](C)[C@@H]3c3ccc(Br)cc3)C(=O)N2[C@@H]1c1ccc(Br)cc1 | . | . | 0%[11.4 µM]
CCCCCCCCCC(=O)N[C@@H](CN1CCOCC1)[C@@H](O)c1ccccc1 | . | . | 1%
COc1ccccc1N1CCN(CC(=O)Nc2ccc(C)c(F)c2)CC1 | >77 | >57 | 2%
NC/C=C\C(=O)O | . | . | -1%
CCOc1cccc2cc(-c3nnc(NCc4ccco4)s3)c(=O)oc12 | >77 | . | -9%
Cc1cc2n(n1)C(c1ccco1)Nc1ccccc1-2 (stereo not drawn) | >77 | 9.5* | -21%
C[n+]1ccccc1/C=N\O | . | . | 4%[25.5 µM]
COc1cccc(Cn2c(=O)c(-c3cn(C)c4ccccc34)nc3cncnc32)c1 | . | . | 0%[11.4 µM]
CCC(=O)Nc1cccc(-c2nnc(SCC(=O)NCc3ccco3)n2C)c1 | . | >26 | 1%[25.5 µM]
CCC1(C)Cc2nc3sc(C(=O)O)c(N)c3cc2CO1 (stereo not drawn) | >77 | >57 | -3%
Cc1ccc(S(=O)(=O)N[C@H](CN)C(=O)O)cc1 | . | . | 2%[11.4 µM]
O=C(O)c1cc(NCc2cccs2)ccc1N1CCOCC1 | >77 | >57 | 2%
c1ccc(-c2cn3c4c(sc3n2)CCCC4)cc1 | . | 0.33* | 0.4µM*
CN(C)c1cccc(C(=O)Nc2cccc(F)c2)c1 | >77 | . | 16µM*
CCOC(=O)c1c(NC(=O)Cc2cccs2)sc(C)c1C | . | . | 2%
COc1cccc([C@H]2Oc3ccc(OC)cc3/C(=N\O[C@@H](C)c3cn([C@H](CO)Cc4ccccc4)nn3)[C@@H]2O)c1 | . | . | 0%[11.4 µM]
Cn1cc(-c2nc3cncnc3n(CCN)c2=O)c2ccccc21 | . | . | -1%[11.4 µM]
COc1ccccc1N1CCN(c2ncnc3c2oc2ccccc23)CC1 | >77 | >57 | 3%
SMILES | GBA mod | PK Bst | FLuc inh
O=C(Nc1nc2ccccc2[nH]1)c1ccccc1F | . | 1.4* | 1µM*
Cc1cnc(CNc2ncncc2-c2cccnc2)cn1 | . | . | 1%[2.29 µM]
Cc1cc2n(n1)C(c1ccc(O)cc1)Nc1ccccc1-2 (stereo not drawn) | >77 | ? | -21%
Cc1ccccc1N=C1Nc2ccccc2CS1 | >77 | . | 25µM*
O=C(C[N+]12CN3CN(CN(C3)C1)C2)c1ccc(-c2ccccc2)cc1 | . | . | -1%[11.4 µM]
Cc1ccc(-c2noc(-c3ccccc3Br)n2)cc1 | . | . | 3.2µM*
C=CCNc1nc(N2CCCCC2)c(C#N)c2c1CN(Cc1ccccc1)CC2 | . | >26 | 1%[25.5 µM]
Cc1cc(-c2csc(NC(=O)c3ccc(=O)n(C)n3)n2)c(C)n1CC1CCCO1 (stereo not drawn) | . | 9.1* | -1%
Cc1cc(=O)n2[nH]c(N3C(=O)CCC3=O)nc2n1 | . | >26 | 0%[25.5 µM]
CCOc1ccc2nc(-c3ccccc3)[nH]c2c1 | i | 2* | 3.2µM*
O=c1cc(-c2ccccc2O)oc2ccc3ccccc3c12 | . | . | 0.5µM*
N=c1ccn2c(n1)O[C@H]1[C@@H](OP(=O)(O)O)[C@H](CO)O[C@H]12 | . | . | 2%[11.4 µM]
COc1ccc(C(=O)Nn2c(C3CCC3)nc3ccccc3c2=O)c(OC)c1 | >77 | >57 | -1%
Cc1ccc(N=Nc2c(O)c(S(=O)(=O)O)cc3cc(S(=O)(=O)O)ccc23)c(C)c1 | . | . | -18%[11.4 µM]
CCOc1ccc(N2CCCn3c2nc2c3c(=O)n(CCc3ccccc3)c(=O)n2C)cc1 | >77 | >57 | 2%
CN(C)c1ccc(NC(=O)c2cccc(N3C(=O)CCC3=O)c2)cc1 | . | . | 13µM*
O=C(NC1(C(=O)O)CCCC1)c1ccccc1 | . | . | 2%[11.4 µM]
Cn1cccc1-c1nc2ccc(NC(=O)c3ccco3)cc2[nH]1 | . | i | ?
O=C(Nc1ccc(-c2noc(CCc3ccccc3)n2)cc1)c1cccnc1 | 14* | >57 | -10%
COc1ccc(NS(=O)(=O)c2cccc3cccnc23)cc1 | >77 | 2.6* | -3%
O=C(c1cccs1)c1ccc(-c2cccs2)s1 | >77 | 6.3* | 5µM*
CN(Cc1ccco1)c1nc(-c2ccccc2C(F)(F)F)nc2ccccc12 | . | . | -1%[2.29 µM]
